Assay results reported in PubChem BioAssay (NCI).
The panel holds about 79,000 compounds, 15% with a hit somewhere; the sample as a whole holds those more often. A number with no mark means an inactive call. Active and inactive are the calls of the source. Cut-off read from the data, not from the text of the source: active = growth inhibition above about 70%; inactive = the rest.

Experiments:
[1] = NCI Yeast Anticancer Drug Screen. Data for the rad50 strain (AID 155);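 note: 0% = growth of vehicle-only cultures of the same strain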; settings: S. cerevisiae rad50 strain growth inhibition; at 50.0 µM; hits give high values
Outline: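 Genetically altered yeast (DNA repair pathway); compound treatment; growth inhibition vs vehicle ctrl.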

[2] = NCI Yeast Anticancer Drug Screen. Data for the mec2-1 strain (AID 157); settings: S. cerevisiae mec2-1 strain, at 50.0 µM, hits give high values
Outline: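 Yeast mec2-1 mutant treated with compound. Readout: growth inhibition vs vehicle controls.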

[3] = NCI Yeast Anticancer Drug Screen. Data for the sgs1 mgt1 strain (AID 161);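 note: 0% = growth of cultures given vehicle only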; settings: S. cerevisiae sgs1 mgt1 strain, at 50.0 µM, hits give high values
Outline: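 Mutant yeast exposed to compound; growth scored against vehicle-only wells.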

[4] = NCI Yeast Anticancer Drug Screen. Data for the cln2 rad14 strain (AID 165);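 note: 0% = growth equal to vehicle treated cultures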; settings: S. cerevisiae cln2 rad14 strain, at 50.0 µM, hits give high values
Outline: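 cln2 rad14 yeast strain; compound exposure; growth inhibition read vs vehicle controls.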

[5] = NCI Yeast Anticancer Drug Screen. Data for the bub3 strain (AID 167); settings: S. cerevisiae bub3 mutant strain, at 50.0 µM, hits give high values
Outline: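 Yeast carrying a defined mutation is treated with each compound, and growth is compared with that of vehicle-exposed cells to give inhibition.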

[6] = NCI Yeast Anticancer Drug Screen. Data for the mlh1 rad18 strain (AID 175); settings: S. cerevisiae mlh1 rad18 strain growth inhibition; at 50.0 µM; hits give high values
Outline: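 Yeast w/ defined DNA-repair lesions; compound exposure; growth vs vehicle controls → % inhibition.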

SMILES	growth inhibition [1]	growth inhibition [2]	growth inhibition [3]	growth inhibition [4]	growth inhibition [5]	growth inhibition [6]
COC(=O)c1ccc(NCC2=CC(=O)c3ccccc3C2=O)cc1	46.9%	38%	59%	48.4%	54%	88% (active)
COc1ccc(C(CC(=O)O)c2ccc(OC)cc2OC)cc1 (stereo unspecified)	-0.3%	0.8%	11.8%	-24.5%	0.85%	6.95%
O=C1C=C(Nc2cccnc2)c2ccccc2C1=O	9.5%	-7.2%	0.4%	8.5%	19.6%	8.8%
Cc1c(C)n(C)c(=S)n(C)c1=S	4.95%	4.15%	5.8%	31.6%	1.85%	8.65%
Nc1ncnc2c1ncn2-c1ccc(N(CCO)CCO)cc1	5.5%	-12.3%	-1.15%	-30.2%	-9.45%	8.35%
O=C(c1cccc(C(=O)N2CCCC2)n1)N1CCCC1	-11.4%	-13.2%	-1.7%	-25.6%	-15.5%	-18.8%
CCCCCCCCOc1ccc(C=Nc2ccc(C)cc2)cc1	-2.05%	19.3%	0.45%	-9.8%	16.9%	13%
CCOC(=O)COc1ccc(Cc2ccc3c(c2)OCO3)cc1C	-0.7%	3.1%	-2.45%	-6.05%	16.2%	0.9%
Nc1nc2c(C(=O)c3cccs3)nnn2c2cccc(Cl)c12	-21.1%	-21.1%	-21.9%	-12.2%	-14.8%	-2.25%
Cc1cc(Cl)ccc1NC(=O)/C(Cc1nc2ccc(C(=O)c3ccccc3)cc2[nH]c1=O)=N/NC(=O)c1ccncc1	21.9%	17.1%	1.45%	-33.7%	4.7%	16.1%
CCN(CC)c1cccc2c1C1(O)CCC3(CC21)OCCCCO3 (stereo unspecified)	-33%	-21.6%	-57.3%	-1.65%	-45%	-28.9%
CC1(C)CN(CCC#N)C(c2ccc([N+](=O)[O-])cc2)O1 (stereo unspecified)	2.95%	3.3%	8.1%	-9.4%	14%	-14.8%
COc1ccc(CCN2C(CC(=O)c3ccccc3)CCCC2CC(=O)c2ccccc2)cc1OC (stereo unspecified)	-8.05%	-10.4%	-0.9%	-0.2%	0.65%	-2.75%
COC1/C=C/OC2(C)Oc3c(C)c(O)c4c(c3C2=O)C(N)=C(Nc2ccccc2)C(=NC(=O)C(C)=CC=CC(C)C(O)C(C)C(O)C(C)C(OC(C)=O)C1C)C4=O (stereo unspecified)	15.5%	45.5%	41.9%	46.5%	16.9%	39.9%
Cc1cc2nc(CC(C(F)(F)F)C(F)(F)F)oc2cc1C	-21%	-13.4%	-13.2%	-4.85%	-14.4%	34.9%
CC(=O)Nc1ccc(C2CCCC2)cc1Br	-3.05%	-2.15%	0%	-39.8%	-12.2%	-4.45%
CC(C)=CCC1=C(OCC(=O)O)C(=O)c2ccccc2C1=O	30.9%	1.45%	12.8%	-2.7%	20.1%	23.1%
CC(=O)OCC(OC(C)=O)C(OC(C)=O)c1cnn(-c2ccccc2)n1 (stereo unspecified)	12.6%	-1.5%	2.5%	17.7%	24.6%	22%
O=C(Nc1ccccc1)Sc1nc2ccccc2s1	24.5%	17.8%	45.5%	13.7%	53.9%	27.6%
CCCCCCC1OCC(C)([N+](=O)[O-])CO1 (stereo unspecified)	13.9%	-8.8%	-1.1%	-28.8%	-12.6%	5.65%
CN(C)CC1CCC/C(=C\c2ccccc2)C1=O (stereo unspecified)	37.1%	41.8%	47.8%	32.5%	38.5%	16.7%

SMILES	growth inhibition [1]	growth inhibition [2]	growth inhibition [3]	growth inhibition [4]	growth inhibition [5]	growth inhibition [6]
O=c1c[n+](-c2ccccc2)[nH]o1	41.2%	-12.1%	22.1%	5.5%	7.7%	27.5%
N#CC1(C#N)C(CCl)C1(C#N)C#N	2.85%	-6.95%	-1.15%	-15.2%	-4%	-8.6%
COC(=O)C(C(=O)c1ccccc1)C(C(=O)C(=O)Nc1ccc(OC)cc1OC)C(=O)C(=O)c1ccc(C)cc1 (stereo unspecified)	-1.3%	10.8%	3.7%	-3.9%	2.85%	19.6%
CC(NC(=O)OC(C)(C)C)C(=O)NC(Cc1ccccc1)C(=O)NCC(=O)ON=C1CCCC1 (stereo unspecified)	37.1%	4.1%	32.6%	7.3%	1.9%	23.6%
COc1cccc2cc(C(=O)Nc3ccccc3)c(=N)oc12	2.75%	12.7%	-31%	9.3%	-37.9%	-43%
CC(C)CCC(C)(C)O	45.9%	1.8%	16.1%	-20.7%	9.95%	34.2%
CC(=O)OC1C(=O)C2C(CC=C3CC(O)CC(O)C32C)C2CCC(C(C)C3CC(C)C(C)(C)O3)C12C (stereo unspecified)	-31.3%	-5.15%	-29.8%	-10.4%	-10.8%	-25.6%
CC(c1ccccc1)C1CC(=O)N(C)C1=O (stereo unspecified)	7.85%	-15%	0.45%	-19.9%	-23.8%	2.35%
CCOC(=O)NC(Nc1ccc([N+](=O)[O-])cc1)(C(F)(F)F)C(F)(F)F	45.4%	40.2%	22.8%	32.1%	42%	59.1%
CC(N)(CCSCP(=O)(O)O)C(=O)O (stereo unspecified)	-22.1%	-7.4%	-19.5%	-26.9%	-7.45%	-27.4%
CC(=O)Nc1cc2c(cc1Br)-c1ccc(Br)cc1C2	32.4%	8.4%	11.8%	15.6%	-2.45%	14.4%
COc1ccc(/C=C/C(=O)N(C)C)cc1	3.1%	5.65%	-0.15%	12.4%	-2.5%	-3.05%
N#CC(C#N)=CNC(N)=S	-4.7%	-8.75%	-20.7%	13.7%	-14.8%	10.1%
CN1CCC(=O)C(c2ccccc2)(c2ccccc2)CC1	-8%	-8.6%	3.45%	-24.9%	28.4%	-26.7%
CCOc1cc(=O)cc2n(-c3cc(OCC)c(OC)c(OCC)c3)c3ccccc3nc1-2	38%	11.7%	23.6%	21.9%	-1.4%	-1.2%
O=C(CCCCCCCCC(=O)NC1CCCCC1)NC1CCCCC1	-13.2%	-26.5%	-21.6%	-20.8%	-19%	-5.4%
COCC(=O)C(C(C)=O)C(c1ccc2c(c1)OCO2)C(C(C)=O)C(=O)COC (stereo unspecified)	-40.5%	-8.25%	-18.9%	-39.5%	-5.75%	-2.6%
CC(C)NC(c1ccccc1)c1ccccc1	0.3%	-11.7%	-6.9%	10.2%	1.6%	2.9%
O=c1[nH]c2cc([N+](=O)[O-])ccc2nc1/C(=N/Nc1ccccc1)C(O)c1ccco1 (stereo unspecified)	7.9%	-17.4%	9.2%	16.2%	6.65%	25.3%
Cc1cc[n+](CC(=O)c2ccc(Br)cc2)cc1	22.8%	12.7%	18.4%	22.9%	4.35%	54.5%
